# Measurements: PubChem BioAssay
# Several values for one entry are separate records, joined by “and”; a condition that tells them apart may be missing. Equal entries are not always repeated. Activity calls are given as the source filed them.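 Rule for the calls, unless noted: active = compounds whose cell count with miR-34 switched on is under 0.7 times the count with it off; inactive = the rest.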
# What was measured:
# [1] = viability loss with induced miR-34 in A549 – imaging, A549 dox-inducible miR-34, nuclei and caspase counts, primary screen (AID 1347080); details: A549 miR-34 inducible, Hoechst nuclei count, 48 h
# [2] = MELAS cybrid and Rieske KO viability enhancers – cell-based, MELAS cybrids, Rieske KO mouse fibroblasts, CellTiter-Glo, primary screen (AID 1508586;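 active = mean z-score across replicates of 1.96 or higher in either the MELAS or the Rieske mutant cell line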;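 note: z relative to plate mean and SD of compound and empty wells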); details: low glucose
# [3] = galactose survival enhancers in mitochondrial complex I cybrids – cell-based, galactose medium, ATP luminescence, primary screen (AID 1645843;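 active = z-score of at least 1.8 in each of two replicates, scored against plate mean and spread of sample wells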;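 note: positive z means more ATP and so rescue of galactose-driven cybrid death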); details: complex I mutant cybrid cells, 72 h, stronger effect = higher value
# [4] = P. berghei load reduction in hepatocytes – cell-based, HepG2, luciferase luminescence, HepG2 viability, primary screen (AID 624349; in the data active = parasite load remaining mostly below about 12%, no sharp cut-off; inactive = mostly above about 10%;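 note: 100% = mean of DMSO negative control wells on the same plate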); details: P. berghei liver stage in HepG2, luciferase luminescence, concentration not given here; parasite load remaining: stronger effect = lower value; viability: measured here: HepG2 viability without parasites
# [5] = biological target: NAD(+) hydrolase SARM1 (Homo sapiens) (UniProt Q6SZW1); assay: blocking NAD cleavage by SARM1 SAM-TIR – cell lysate, NAD-Glo luminescence (AID 1508614;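 active = compound whose remaining NAD level is above about 45 nM, limit read from the data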;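 note: higher remaining NAD means stronger inhibition of SARM1 NADase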); details: SAM-TIR HEK293T lysate NADase, at 1 µM, stronger effect = higher value
# [6] = stronger effect = lower value, cell number ratio, induced over uninduced
# [7] = measured here: relative caspase fold change +Dox/-Dox
# [8] = measured here: total cells with miR-34 induction, stronger effect = lower value
# [9] = measured here: total cells without miR-34 induction
# [10] = MELAS cybrid survival, CellTiter-Glo 48 h, stronger effect = higher value
# [11] = Rieske KO mouse fibroblast survival, CellTiter-Glo 72 h
# Chain of NAD(+) hydrolase SARM1 (Homo sapiens) (Q6SZW1 whole entry, looked up): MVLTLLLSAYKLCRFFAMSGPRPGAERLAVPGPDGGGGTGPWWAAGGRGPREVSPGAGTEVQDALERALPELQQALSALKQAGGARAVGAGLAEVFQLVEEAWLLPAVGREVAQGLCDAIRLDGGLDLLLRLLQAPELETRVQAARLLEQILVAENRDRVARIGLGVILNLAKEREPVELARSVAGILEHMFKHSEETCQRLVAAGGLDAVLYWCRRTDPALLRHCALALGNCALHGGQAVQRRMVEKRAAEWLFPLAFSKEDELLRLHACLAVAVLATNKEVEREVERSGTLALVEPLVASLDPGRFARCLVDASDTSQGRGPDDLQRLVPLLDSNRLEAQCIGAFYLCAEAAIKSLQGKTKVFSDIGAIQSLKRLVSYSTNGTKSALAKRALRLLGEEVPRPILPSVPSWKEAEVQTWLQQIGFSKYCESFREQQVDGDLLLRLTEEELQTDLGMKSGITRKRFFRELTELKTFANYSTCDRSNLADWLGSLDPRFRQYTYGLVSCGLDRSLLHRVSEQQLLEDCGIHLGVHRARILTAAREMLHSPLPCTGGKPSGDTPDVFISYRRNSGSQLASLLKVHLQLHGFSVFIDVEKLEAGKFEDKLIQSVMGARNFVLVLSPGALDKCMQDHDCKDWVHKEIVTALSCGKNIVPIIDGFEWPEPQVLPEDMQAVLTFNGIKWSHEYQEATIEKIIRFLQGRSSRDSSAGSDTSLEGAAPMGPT
Compound,"fold change [1, 6]","fold change [1, 7]","cell count [1, 8]","cell count [1, 9]","z-score [2, 10]","z-score [2, 11]",z-score [3],parasite load remaining [4],viability [4],remaining NAD [5]
Cn1nc(-c2cccnc2)c2[nH]c(-c3ccccc3OC(F)F)nc21,0.875 (inactive),0.925,6510,7440,-1.45 (inactive),0.404,0.095 (inactive),,,
NCc1ccccc1CC(=O)N[C@@H]1C(=O)N2C(C(=O)O)=C(CSc3nnnn3CC(=O)O)CS[C@H]12,0.949 (inactive),1.15,8230,8670,0.404 (inactive),-0.0556,,167% (inactive) and 62% (inactive),121% and 87.5%,10 nM (inactive)
C[C@]12CC[C@@H]3c4ccc(OS(=O)(=O)O)cc4CC[C@H]3[C@@H]1CCC2=O,0.873 (inactive),0.967,9010,10300,-0.105 (inactive),-0.186,,64.3% (inactive) and 61.4% (inactive),99.3% and 74.8%,10 nM (inactive)
Cc1cc(-c2cccc3cccnc23)nc(N)n1,0.914 (inactive),1.55,9030,9880,-0.012 (inactive),-0.264,-0.525 (inactive),,,
O=C(COc1ccc(Cl)cc1)Nc1ccccc1C(=O)O,0.906 (inactive),0.574,8240,9090,-0.363 (inactive),-0.206,0.885 (inactive),,,
CCOC(=O)O[C@]1(C(=O)COC(=O)CC)CC[C@H]2[C@@H]3CCC4=CC(=O)C=C[C@]4(C)[C@H]3[C@@H](O)C[C@@]21C,0.839 (inactive),0.816,5980,7130,-0.565 (inactive),0.21,,80.7% (inactive),80.3%,10 nM (inactive)
CO[C@H]1C[C@H](O[C@H]2[C@H](C)[C@@H](O[C@@H]3O[C@H](C)C[C@H](N(C)C)[C@H]3OC(C)=O)[C@@H](C)C[C@@]3(CO3)C(=O)[C@H](C)[C@@H](OC(C)=O)[C@@H](C)[C@@H](C)OC(=O)[C@@H]2C)O[C@@H](C)[C@@H]1OC(C)=O,0.951 (inactive) and 0.962 (inactive),1.2 and 1.02,9570 and 9780,10100 and 10200,0.411 (inactive) and -0.389 (inactive),-0.0819 and -0.533,0.095 (inactive),27.9% (inactive) and 46.8% (inactive),46.5% and 147%,
CC(NC(CCc1ccccc1)C(=O)O)C(=O)N1CCCC1C(=O)O (centres undefined),0.974 (inactive) and 0.933 (inactive),2.22 and 0.554,9670 and 8080,9920 and 8660,0.277 (inactive),0.0621,0.69 (inactive),,,
CCc1nc(NC(=O)NC(c2ccccc2)c2ccco2)nn1C (centres undefined),0.878 (inactive),0.916,8500,9680,-0.443 (inactive),0.186,1.04 (inactive),,,
Cc1cc(-c2cccc(OC(C)C)c2)nc(N)n1,0.871 (inactive),1.62,7710,8860,-1.21 (inactive),0.889,-0.56 (inactive),,,
CSc1n[nH]c(-c2ccc(Cl)cc2)n1,0.939 (inactive),0.52,8540,9100,1.97 (active),-0.569,0.11 (inactive),,,
Cc1ccc(NS(=O)(=O)c2ccccc2)c(C(=O)O)c1,0.888 (inactive),0.521,8960,10100,0.391 (inactive),-0.208,0.425 (inactive),,,
CO/N=C(\C(=O)N[C@@H]1C(=O)N2C(C(=O)O)=C(C[N+]3(C)CCCC3)CS[C@H]12)c1csc(N)n1,0.925 (inactive),0.702,8990,9720,-1.62 (inactive),-0.496,,85.4% (inactive),76.2%,10 nM (inactive)
COc1cc(F)ccc1C(=O)N1CCc2[nH]nc(Cc3ccccc3)c2C1,0.845 (inactive),1.46,6700,7930,0.33 (inactive),0.986,-0.125 (inactive),,,
CCC1OC(=O)C(C)C(OC2C[C@@](C)(OC)C(O)C(C)O2)C(C)C(OC2OC(C)CC(N(C)C)C2O)[C@](C)(OC)CC(C)C(=O)C(C)C(O)[C@]1(C)O (some centres undefined),0.943 (inactive) and 0.989 (inactive),1.76 and 0.873,9620 and 10500,10200 and 10600,-0.386 (inactive),0.552,-0.175 (inactive),,,
O=C(O)c1ccc(-c2ccccc2C(F)(F)F)o1,0.879 (inactive),0.45,8380,9530,0.000745 (inactive),-0.553,0.155 (inactive),,,
Cc1nc(-c2ccnc(N)n2)cn1Cc1c(Cl)cccc1Cl,0.853 (inactive),0.94,7950,9330,-0.789 (inactive),0.727,-0.225 (inactive),,,
